Screens deposited in PubChem BioAssay by National Center for Advancing Translational Sciences (NCATS).
DT40 TDP1 CPT: growth inhibition of DT40 Tdp1-/-;hTDP1 cells with camptothecin (screen for TDP1 inhibitors); chicken DT40 Tdp1-/-;hTDP1 cells + 20 nM CPT, ATP luminescence, 48 h; Potency, µM (titrated, usually from 46.2 µM), without a hit: top-dose activity change, negative = growth inhibition, hits mostly inhibitors; hit rate 12% among 420,000; further: potency means the concentration at half of the fitted maximal effect; on the % scale 0 is the no-effect control and ±100 the full control effect; nearly all actives have a fitted effect of over 55% in size
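Cell growth measured by CellTiter-Glo luminescence after a minimum 48 h, 37 C compound exposure with 20 nM CPT in Tdp1-knockout DT40 cells stably expressing hTDP1, seeded 400/well; qHTS titration format.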
IL1B secr inh: blocks inflammasome-driven IL-1 beta release | hit rate 4.7% among 360,000 | THP-1 LPS/ATP IL-1B secretion, AlphaLISA, 16 h; active compounds read low | AID 743279 | activity change, % at 57.5 µM; in the data active means activity change below about -50%; inconclusive means mostly about -30% to -49%; further: on the % scale 0 is the no-effect control and ±100 the full control effect
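THP-1 cells pretreated 1 hr with compounds (up to 57.5 uM final), then stimulated with LPS (250 ng/mL final) plus ATP (1.25 mM final); secreted IL-1B measured by AlphaLISA after 16 hr, decreased signal indicating inhibition.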
D3 ag: agonists of human D3 dopamine receptor. P35462. D3R DiscoveRx beta-arrestin cells, luminescence, 90 min. max activation, %. hit rate 0.58% among 410,000. AID 652048; in the data active means max activation above about 30%; further: 0% is about no effect
Target sequence (P35462 whole entry, looked up): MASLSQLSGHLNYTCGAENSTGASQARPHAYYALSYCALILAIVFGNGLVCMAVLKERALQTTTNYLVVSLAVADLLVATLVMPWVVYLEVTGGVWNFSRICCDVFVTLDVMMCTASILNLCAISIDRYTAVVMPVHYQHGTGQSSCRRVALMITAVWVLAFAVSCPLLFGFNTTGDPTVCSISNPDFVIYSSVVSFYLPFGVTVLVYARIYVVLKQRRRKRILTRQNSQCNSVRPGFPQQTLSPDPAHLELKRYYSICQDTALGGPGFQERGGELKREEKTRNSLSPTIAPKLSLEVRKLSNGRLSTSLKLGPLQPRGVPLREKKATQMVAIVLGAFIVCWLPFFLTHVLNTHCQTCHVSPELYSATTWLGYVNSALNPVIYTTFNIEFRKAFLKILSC
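Agonist-mode cell screen: cells plated at 1500/well and incubated overnight at 37 °C, then exposed to library compounds for 90 min at 37 °C. Detection reagent was added for 30–60 min at room temperature, and luminescence was read.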
ClpP mod: qHTS Assay for Activators of ClpP | Potency, µM (highest dose often 57.5 µM), for the others: at the highest dose activity change, negative = active | hit rate 1.9% among 340,000 | purified B. subtilis ClpP, FRET peptide cleavage, 20 min | ATP-dependent Clp protease proteolytic subunit (Bacillus subtilis (strain 168)), P80244; active means well fitted falling curve with a large enough effect; inconclusive means small, poorly fitted or top-dose-only effect; inactive means no such curve, though single readings can be large or run the other way; further: potency means the concentration at half of the fitted maximal effect; the source files actives as falling curves though it sought activators and does not explain the sign; nearly all actives have a fitted effect of over 65% in size
Target sequence (P80244 whole entry, looked up): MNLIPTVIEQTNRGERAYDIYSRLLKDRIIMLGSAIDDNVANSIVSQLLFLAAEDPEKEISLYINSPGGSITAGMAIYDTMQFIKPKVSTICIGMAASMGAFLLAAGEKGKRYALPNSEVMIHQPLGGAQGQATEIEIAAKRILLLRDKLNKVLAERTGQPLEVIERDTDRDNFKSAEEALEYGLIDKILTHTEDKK
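FRET quenching reversal measured ClpP activation: 10 microg/mL B. subtilis ClpP at pH 8 with the FRET-FV decapeptide, read at 430 nm after 320 nm excitation. The 20-min minus 0-min signal was scaled between DMSO/no-enzyme wells and ADEP (5.8 microM final).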
DRD3 antagonist: antagonists of human D3 dopamine receptor; max response, negative = inhibition, %; D3R cells, DiscoveRx beta-arrestin luminescence, antagonist mode; active compounds read low; P35462; hit rate 2.5% among 360,000; in the data active means max response below about -50%; inconclusive means no clear call, values can overlap the other calls; further: on the % scale 0 is the no-effect control and ±100 the full control effect
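Cells expressing the human receptor were seeded at 1500 cells/well, incubated overnight at 37 degrees C in 5% CO2, then exposed to library compounds with dopamine controls for 90 minutes at 37 degrees C before luminescent detection.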
TDP1 cell noCPT: qHTS for Inhibitors of human tyrosyl-DNA phosphodiesterase 1 (TDP1): qHTS in cells in absence of CPT; Potency, µM (highest dose often 46.2 µM), inactives show at the top dose activity change, negative = growth inhibition, most hits filed as inhibitors; AID 686978, 2013; hit rate 15% among 420,000; DT40 Tdp1-/- hTDP1 cells, no CPT, ATP luminescence, 48 h; further: potency means the concentration at half of the fitted maximal effect; on the % scale 0 is the no-effect control and ±100 the full control effect; nearly all actives have a fitted effect of over 55% in size
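DT40 Tdp1-/-;hTDP1 cells, no CPT (DMSO vehicle only), 400 cells/well; compounds pin-transferred; ≥48 hr, 37 °C; CellTiter-Glo 30 min RT dark, luminescence read.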
Numbers without * were called inactive; i = inactive; ? = inconclusive; · = no result shown; [ ] = dose if it differs, or a comment. Shown are actives, neighbours in structure and some others; about 21% of the full set was active somewhere. Unless noted, the call rests on the fitted dose curve; in most records, active means well fitted inhibition curve with a large enough effect; inconclusive means small, poorly fitted or top-dose-only effect; inactive means flat fitted curve, though single readings scatter.

SMILES	DT40 TDP1 CPT	IL1B secr inh	D3 ag	ClpP mod	DRD3 antagonist	TDP1 cell noCPT
CC1CCC(CN2C(Nc3ccccc3)=NC[C@@H]2Cc2ccccc2)CC1 (some centres undefined)	?	-23	-5	-1%	-8	7.3µM*
Cc1ccc(NC(=O)c2nc(S(C)(=O)=O)ncc2N(Cc2ccco2)Cc2cccs2)cc1C	?	·	-2	-5%	·	?
Cc1[nH]c2ccc(C(=O)OC(C)C(=O)NCc3ccccc3)cc2c1C (centres undefined)	13µM*	-56*	-4	-1%	12	6.5µM*
CC(C)(C)c1ccc(C(=O)CCCSC2=C(C#N)C(c3ccco3)C3=C(CCCC3=O)N2)cc1 (centres undefined)	16µM*	-11	-26	-18%	-16	9.2µM*
O=C(Nc1ccc(-c2nc3ccccc3[nH]2)cc1)c1ccc2c(c1)OCO2	?	44	5	?	-11	18µM*
CCCCNC(=O)c1cccc(S(=O)(=O)N2CC3(C)CC2CC(C)(C)C3)c1 (centres undefined)	?	-9	1	0%	13	?
CC(C)(C)c1nc2c(Br)cc(Br)cc2c(=O)o1	0%	2	-13	2%	-4	?
CCOc1ccc(S(=O)(=O)N2CCCCC2)cc1NC(=O)Cc1cccs1	?	8	4	-2%	38	18µM*
CCOC(=O)c1c(C)n(-c2ccccc2)c2ccc(OC(=O)c3ccccc3)cc12	?	·	-13	-7%	·	16µM*
N=c1nc2n(cc1F)C1OC(CO)C(O)C1O2 (centres undefined)	0.13µM*	33	-1	-1%	-3	0.13µM*
CN(C(=O)c1cccc(NC(=O)Cc2cccc(NC(=O)C3CCCN(C(=O)c4ccccc4)C3)c2)c1)C1CC1 (centres undefined)	-12%	20	7	-1%	31	?
O=C(NC1CCCCC1)c1ccc(CS(=O)(=O)c2ccc(Cl)cc2)o1	-29%	-13	-3	-1%	-2	?
COc1ccc([N+](=O)[O-])cc1NC(=O)C(C)OC(=O)c1cccnc1 (centres undefined)	-7%	29	5	0%	1	-2%
COCCN(C(=O)COC(=O)c1ccc2[nH]c(C)c(C)c2c1)c1c(N)n(Cc2ccccc2)c(=O)[nH]c1=O	-22%	-27	-17	-16%	-1	0%
Cc1c(C(=O)Nc2ccccn2)sc2nc3n(c(=O)c12)CCC3	-4%	-9	-15	-7%	-24	-6%
CCCCNC(=O)c1c(N)[nH]c(C(=O)c2ccccc2)c1-c1ccccn1	?	-1	3	0%	10	?
O=C(NCC1CCN(c2ccc(S(=O)(=O)N3CCOCC3)cc2)CC1)Nc1ccccc1F	?	-12	1	·	3	21µM*
Cc1ccc2c(c1)NC(=O)C(CC(=O)Nc1ccccc1Cl)O2 (centres undefined)	-18%	·	-6	1%	·	-27%
C(=N\Nc1nc(-c2cccnc2)nc2ccccc12)/c1ccccc1	?	·	9	·	19	16µM*
COc1nn(-c2nc(-c3ccccc3)cc(C(F)(F)F)n2)cc1[N+](=O)[O-]	22%	15	9	22µM*	-10	-8%
CC(NC(=O)c1ccco1)C(c1cccs1)N1CCN(c2ccc(F)cc2)CC1 (centres undefined)	18µM*	-72*	-7	-18%	-3	23µM*
CCS(=O)(=O)N1CCc2cc(C(=O)Nc3ccc(OC)cc3OC)ccc21	?	·	0	0%	·	16µM*
CCCCCC(=O)Nc1c(-c2ccc(OC)cc2)c(=O)c2ccccc2n1C	-13%	-1	3	25µM*	0	9%
COc1ccccc1CNC(=O)CC(c1ccc(C)cc1)N1Cc2ccccc2C1=O (centres undefined)	?	·	-5	-1%	·	?
COC(=O)C1=C(CCc2ccccc2)NC(=O)NC1c1ccc(Cl)cc1 (centres undefined)	?	-52*	-9	-5%	-22	?
SMILES	DT40 TDP1 CPT	IL1B secr inh	D3 ag	ClpP mod	DRD3 antagonist	TDP1 cell noCPT
COc1cc2c(cc1OC)OC(C)(C)C=C2	6%[9.04 µM]	·	·	·	·	-6%[9.04 µM]
N/C(=N\c1nc2ccccc2o1)NC(=O)c1ccccc1NC(=O)c1ccccc1	5.2µM*	6	0	40%	10	3.7µM*
Cc1n[nH]c(C)c1CCNC(=O)C1CCC(=O)N(Cc2ccccc2F)C1 (centres undefined)	3%	4	-4	0%	10	7%
CC1CCC(C(C)C)C(OC(=O)COC(=O)c2ccc(=O)[nH]c2)C1 (centres undefined)	-29%	28	0	-3%	50	?
COc1cccc(CNC(=O)c2cc(-c3ccc(Cl)s3)nc3ccccc23)c1	?	·	7	3.2µM*	·	?
Cc1ccc(C2CC(=O)Nc3c2c(C)nn3-c2nc(C)cc(C)n2)c(C)c1 (centres undefined)	-14%	·	-7	0%	·	-25%
COc1c(Cl)cc(C(=O)N(Cc2ccc(C)o2)C2CCS(=O)(=O)C2)cc1Cl (centres undefined)	?	·	-21	-2%	·	23µM*
CC(C)c1cccc(-c2csc(C(C)(O)c3ccncc3)n2)c1 (centres undefined)	12µM*	10	6	-3%	10	13µM*
O=C(CCn1c(=O)[nH]c2ccccc2c1=O)N1CCN(c2cccc(C(F)(F)F)c2)CC1	16µM*	?	2	-1%	49	18µM*
CCn1c(CSc2nc3ccccc3s2)n[nH]c1=S	?	16	-1	1%	-53*	?
COc1ccc(/C=C\c2onc(C)c2S(=O)(=O)N2CCC(C(=O)Nc3cccc(OC)c3)CC2)cc1	15µM*	·	-14	-24%	·	16µM*
O=C(Nc1cccnc1)c1ccccc1F	-3%	-14	-2	1%	-2	1%
CC(=O)C1CCC2C3CCC4CC(=O)CCC4(C)C3C(C)(O)CC12C (centres undefined)	-4%	17	-2	·	-1	?
O=C(N/N=C/c1cccnc1)C(O)c1ccccc1 (centres undefined)	3%	7	1	-2%	-1	11%
O=C(OCc1ccc([N+](=O)[O-])cc1)C1CC(=O)N(c2ccccc2)C1 (centres undefined)	-8%	10	-3	-2%	3	-8%
O=C(c1ccccc1)N1CCc2cc(CNS(=O)(=O)c3ccccc3Cl)ccc21	1.3µM*	·	3	2%	·	0.92µM*
COc1ccc(C)cc1S(=O)(=O)NCC(c1ccc2c(c1)OCO2)N1CCOCC1 (centres undefined)	-17%	2	3	1%	25	?
